According to PubChem BioAssay (Tox21):
Inconclusive results are not listed. Calls of active or inactive are those of the source. Unless noted, the call rests on the fitted dose curve; in most records, active means well fitted curve in the direction sought with a large enough effect in the repeat runs; inconclusive means weak or mixed curves; inactive means no such curve, though single readings can be large; an effect the other way counts as inactive or inconclusive.

What was measured:
[1] = qHTS assay for small molecule agonists of the p53 signaling pathway (AID 651631; calls by dose curve; further: nearly all actives have a fitted effect of over 15% in size)
Method in brief: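 Read-out is beta-lactamase FRET fluorescence measured 2 h after substrate addition at room temperature, in HCT-116 cells with a p53 response element-driven reporter exposed to compounds for 16 h at 37 °C.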

[2] = qHTS assay for small molecules that induce genotoxicity in human embryonic kidney cells expressing luciferase-tagged ATAD5 (AID 651632); further: nearly all actives have a fitted effect of over 15% in size
Method in brief: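 Reporter cells (HEK293T) express luciferase-tagged ATAD5, a protein that accumulates after DNA damage. Treat 16 hr at 37C/5% CO2, add Amplite, wait 30 min at RT, and read luminescence.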

[3] = qHTS assay for small molecule agonists of the p53 signaling pathway - cell viability (AID 651633; calls by dose curve;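 further: p53RE-bla HCT reporter cells with a stable beta-lactamase p53 reporter; series mostly up to about 83 µM; nearly all actives have a fitted effect of over 30% in size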)
Method in brief: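 p53RE-bla cells were treated with compound for 16 hours at 37 C. Cytotoxicity was then measured as CellTiter-Glo luminescence after 30 min at room temperature.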

[4] = qHTS assay for small molecules that induce genotoxicity in human embryonic kidney cells expressing luciferase-tagged ATAD5 - cell viability (AID 651634; calls by dose curve; further: nearly all actives have a fitted effect of over 25% in size)
Method in brief: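 Seeding of 2,000 HEK293T ATAD5-luciferase cells per well preceded pin-tool compound transfer. Plates sat 15.5 hr at 37C under 5% CO2, then fluorescence was read after 30 min with CellTiter-Fluor.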

[5] = qHTS assay for small molecule disruptors of the mitochondrial membrane potential - cell viability (AID 720634; calls by dose curve;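 further: human HepG2 liver cancer cells; series mostly up to about 83 µM; nearly all actives have a fitted effect of over 20% in size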)
Method in brief: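 Measuring cytotoxicity alongside mitochondrial potential, the screen quantified ATP by luminescence in HepG2 cells after 1 hr compound incubation and a 30 min room-temperature CellTiter-Glo step.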

[6] = qHTS assay for small molecule disruptors of the mitochondrial membrane potential (AID 720635)
Method in brief: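 HepG2 cells exposed to compound 1 hr at 37C, then Mito-MPS dye 30 min. Ratio read of aggregate (540/590 nm) versus monomer (490/535 nm) fluorescence.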

[7] = qHTS assay to test for compound auto fluorescence at 590 nm (red) in HepG2 cells (AID 720674)
Method in brief: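 Fluorescence at 590 nm emission following 540 nm excitation was recorded from HepG2 wells one hour after compound transfer, with DMSO-only wells as vehicle and Rose Bengal sodium equivalency as the scale.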

[8] = qHTS assay to test for compound auto fluorescence at 535 nm (green) in HepG2 cells (AID 720675)
[9] = qHTS assay to test for compound auto fluorescence at 460 nm (blue) in HEK293 cells (AID 720678)
Method in brief: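 Blue read-out at excitation 405 nm and emission 460 nm follows overnight compound exposure of HEK293 cells at 37C in 5% CO2. Activity is given as auto fluorescence equivalency to triamterene.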

[10] = qHTS assay to test for compound auto fluorescence at 590 nm (red) in HEK293 cells (AID 720679)
Method in brief: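 Red channel, Ex/Em 540/590nm; signal expressed as equivalency to Rose Bengal sodium. HEK293, 2,000 cells/well, 10% dialyzed FBS; 23 nL compound pinned after 4-5 hr attachment; overnight 37C/5% CO2 before reading.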

[11] = qHTS assay to test for compound auto fluorescence at 460 nm (blue) in HEK293 cell free culture (AID 720681)
Method in brief: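 Compounds were added to cell-free DMEM with 10% FBS and fluorescence read directly. The blue channel used 405 nm excitation and 460 nm emission, with triamterene as the reference fluorophore.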

[12] = qHTS assay to test for compound auto fluorescence at 535 nm (green) in HEK293 cell free culture (AID 720682)
Method in brief: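 Fluorescein serves as the green reference fluorophore; each compound's intrinsic emission at 535 nm (excitation 485 nm) is reported as an equivalent amount of that dye, measured in serum-containing DMEM without cells.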

[13] = qHTS assay to test for compound auto fluorescence at 590 nm (red) in HEK293 cell free culture (AID 720683)
Method in brief: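 Cell-free wells of DMEM with 10% FBS received compound, and intrinsic fluorescence was read at excitation/emission 540/590 nm. Values expressed as equivalence to Rose Bengal sodium.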

[14] = qHTS assay to test for compound auto fluorescence at 590 nm (red) in HepG2 cell free culture (AID 720684)
Method in brief: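 Compound was pinned into wells holding MEM with 10% FBS and no cells, and red fluorescence was read at Ex/Em 540/590 nm. Signal is expressed as auto fluorescence equivalency relative to Rose Bengal sodium.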

[15] = qHTS assay to test for compound auto fluorescence at 460 nm (blue) in HepG2 cell free culture (AID 720685)
Method in brief: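 Compound (23 nL) or DMSO pinned into cell-free MEM with 10% FBS; blue fluorescence read at 405/460 nm excitation/emission, expressed as auto-fluorescence equivalency to triamterene.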

[16] = qHTS assay to test for compound auto fluorescence at 535 nm (green) in HepG2 cell free culture (AID 720686)
[17] = qHTS assay to test for compound auto fluorescence at 460 nm (blue) in HepG2 cells (AID 720687)
Method in brief: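 HepG2 cells in MEM with 10% FBS, attached overnight at 37 C, were exposed to compound or DMSO for 1 hr at 37 C, 5% CO2. Blue fluorescence was read at 405/460 nm, with triamterene as reference fluorophore.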

[18] = target: Glucocorticoid receptor (Homo sapiens) (UniProt P04150); test: qHTS assay to identify small molecule antagonists of the glucocorticoid receptor (GR) signaling pathway (AID 720692; active means well fitted inhibition curve with a large enough effect in the signal ratio in the repeat runs, not every such curve was filed as active; the % refers to the signal ratio)
Glucocorticoid receptor (Homo sapiens), sequence (P04150 whole entry, looked up): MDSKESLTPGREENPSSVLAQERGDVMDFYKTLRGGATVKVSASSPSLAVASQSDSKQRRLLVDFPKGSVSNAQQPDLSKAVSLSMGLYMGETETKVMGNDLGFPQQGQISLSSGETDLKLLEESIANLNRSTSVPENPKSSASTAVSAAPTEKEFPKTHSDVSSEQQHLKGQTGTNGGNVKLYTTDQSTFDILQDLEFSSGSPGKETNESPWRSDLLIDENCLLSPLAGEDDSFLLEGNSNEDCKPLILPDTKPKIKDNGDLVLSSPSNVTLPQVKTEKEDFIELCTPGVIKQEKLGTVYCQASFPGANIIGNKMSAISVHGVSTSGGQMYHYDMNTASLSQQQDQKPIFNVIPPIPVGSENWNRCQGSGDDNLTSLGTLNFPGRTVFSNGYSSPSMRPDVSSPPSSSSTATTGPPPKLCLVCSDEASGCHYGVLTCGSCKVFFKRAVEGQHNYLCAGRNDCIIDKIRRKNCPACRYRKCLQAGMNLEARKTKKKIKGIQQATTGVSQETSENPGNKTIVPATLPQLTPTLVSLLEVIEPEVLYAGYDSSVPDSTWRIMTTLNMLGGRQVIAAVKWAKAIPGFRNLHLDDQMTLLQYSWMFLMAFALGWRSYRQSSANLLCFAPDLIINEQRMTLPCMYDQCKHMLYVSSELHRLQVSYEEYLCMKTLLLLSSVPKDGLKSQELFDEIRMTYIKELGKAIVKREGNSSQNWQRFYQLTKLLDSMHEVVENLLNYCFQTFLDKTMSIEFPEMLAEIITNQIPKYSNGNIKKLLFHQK
Method in brief: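 Dexamethasone (5 nM final) stimulated a stably integrated GRE-beta-lactamase reporter in HeLa cells during 18 h co-incubation with compounds; signal was quantified as fluorescence intensity of B/G FRET substrate after 2 h.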

[19] = qHTS assay to identify small molecule antagonists of the glucocorticoid receptor (GR) signaling pathway - cell viability counter screen (AID 720693); further: nearly all actives have a fitted effect of over 55% in size
[20] = qHTS assay for identifying genotoxic compounds that show differential cytotoxicity against isogenic chicken DT40 cell lines with known DNA damage response pathways - Rad54/Ku70 mutant cell line (AID 743015); further: nearly all actives have a fitted effect of over 60% in size
[21] = qHTS assay to identify small molecule antagonists of the androgen receptor (AR) signaling pathway - cell viability counter screen (AID 743033; further: nearly all actives have a fitted effect of over 45% in size)
[22] = qHTS assay to identify small molecule antagonists of the androgen receptor (AR) signaling pathway using the MDA cell line - cell viability counter screen (AID 743041; further: nearly all actives have a fitted effect of over 45% in size)
Method in brief: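 MDA-kb2 AR-luc cells (MMTV-luciferase, AR/GR responsive) treated with compounds plus R1881 agonist for 16 h at 37C. CellTiter-Fluor added at 15.5 h; fluorescence read after 30 min in the same wells.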

[23] = qHTS assay to identify small molecule antagonists of the thyroid receptor (TR) signaling pathway - cell viability counter screen (AID 743064); further: nearly all actives have a fitted effect of over 50% in size
Method in brief: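 Fluorescence from CellTiter-Fluor, added after 23.5 h exposure at 37 °C, reported viability of GH3.TRE-Luc cells co-treated with compound and 1 nM T3. Measured in the same wells as the luciferase TR readout.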

[24] = qHTS assay to identify small molecule antagonists of the thyroid receptor (TR) signaling pathway (AID 743065); further: series mostly up to about 70 µM; nearly all actives have a fitted effect of over 55% in size
Method in brief: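 GH3.TRE-Luc rat pituitary cells (two TREs driving luciferase) were dosed with compound, then stimulated with 1 nM T3 (final) for 23.5 h at 37 C. ONE-Glo luminescence was the read-out, with CellTiter-Fluor fluorescence as the cytotoxicity counter-screen.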

[25] = tested on: thyroid hormone receptor (rat, GH3 cells); test: qHTS assay to identify small molecule agonists of the thyroid receptor (TR) signaling pathway (AID 743066; calls by dose curve)
[26] = target: Estrogen receptor (Homo sapiens) (UniProt P03372); test: qHTS assay to identify small molecule antagonists of the estrogen receptor alpha (ER-alpha) signaling pathway (AID 743069; active means well fitted curve in the direction sought with a large enough effect in the signal ratio in the repeat runs, not every such curve was filed as active; the % refers to the signal ratio)
Estrogen receptor (Homo sapiens), sequence (P03372 whole entry, looked up): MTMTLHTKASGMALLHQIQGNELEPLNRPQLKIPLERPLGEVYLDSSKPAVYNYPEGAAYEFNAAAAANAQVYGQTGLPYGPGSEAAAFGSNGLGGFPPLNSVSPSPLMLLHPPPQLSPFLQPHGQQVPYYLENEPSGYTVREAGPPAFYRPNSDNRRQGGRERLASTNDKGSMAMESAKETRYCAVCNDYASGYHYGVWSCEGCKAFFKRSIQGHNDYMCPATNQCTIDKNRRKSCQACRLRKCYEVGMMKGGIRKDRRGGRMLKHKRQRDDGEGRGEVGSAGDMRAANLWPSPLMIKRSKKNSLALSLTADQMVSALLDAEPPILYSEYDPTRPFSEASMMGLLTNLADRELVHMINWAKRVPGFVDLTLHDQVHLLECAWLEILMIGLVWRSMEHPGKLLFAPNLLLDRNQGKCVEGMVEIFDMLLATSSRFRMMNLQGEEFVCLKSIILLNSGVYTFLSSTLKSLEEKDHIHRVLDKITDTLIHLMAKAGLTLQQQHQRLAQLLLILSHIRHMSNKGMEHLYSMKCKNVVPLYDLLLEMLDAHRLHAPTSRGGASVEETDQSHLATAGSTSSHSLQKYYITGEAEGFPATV
Method in brief: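 HEK293 ER-alpha-UAS-bla GripTite cells, held overnight in 2% charcoal-stripped FBS, 5,000 cells/well, preincubated 4 h, then compound plus 17beta-estradiol for 18 h at 37C. Beta-lactamase read by LiveBLAzer B/G FRET substrate, 2 h at room temperature.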

[27] = target: Estrogen receptor (Homo sapiens) (UniProt P03372); test: qHTS assay to identify small molecule agonists of the estrogen receptor alpha (ER-alpha) signaling pathway (AID 743075; calls by dose curve)
[28] = qHTS assay to identify small molecule antagonists of the estrogen receptor alpha (ER-alpha) signaling pathway using the BG1 cell line (AID 743080; calls by dose curve;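 further: BG1 cells stimulated with 17beta-estradiol alongside compound; series mostly up to about 70 µM; nearly all actives have a fitted effect of over 25% in size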)
Method in brief: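 Luminescence from a 4×ERE-luciferase reporter in BG1-Luc-4E2 cells served as read-out. Cells, pre-cultured 5 days in stripped-serum phenol-red-free medium, were exposed to compound with 17beta-estradiol co-stimulation for 21.5 h at 37 C.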

[29] = qHTS assay to identify small molecule antagonists of the estrogen receptor alpha (ER-alpha) signaling pathway using the BG1 cell line - cell viability counter screen (AID 743081);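 further: compound given together with 17beta-estradiol as the ER stimulus; series mostly up to about 70 µM; nearly all actives have a fitted effect of over 45% in size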
Aromatase (Homo sapiens) = Aromatase (Homo sapiens) (UniProt P11511); test: qHTS assay to identify aromatase inhibitors (AID 743083); further: series mostly up to about 70 µM; nearly all actives have a fitted effect of over 55% in size
Aromatase (Homo sapiens), sequence (P11511 whole entry, looked up): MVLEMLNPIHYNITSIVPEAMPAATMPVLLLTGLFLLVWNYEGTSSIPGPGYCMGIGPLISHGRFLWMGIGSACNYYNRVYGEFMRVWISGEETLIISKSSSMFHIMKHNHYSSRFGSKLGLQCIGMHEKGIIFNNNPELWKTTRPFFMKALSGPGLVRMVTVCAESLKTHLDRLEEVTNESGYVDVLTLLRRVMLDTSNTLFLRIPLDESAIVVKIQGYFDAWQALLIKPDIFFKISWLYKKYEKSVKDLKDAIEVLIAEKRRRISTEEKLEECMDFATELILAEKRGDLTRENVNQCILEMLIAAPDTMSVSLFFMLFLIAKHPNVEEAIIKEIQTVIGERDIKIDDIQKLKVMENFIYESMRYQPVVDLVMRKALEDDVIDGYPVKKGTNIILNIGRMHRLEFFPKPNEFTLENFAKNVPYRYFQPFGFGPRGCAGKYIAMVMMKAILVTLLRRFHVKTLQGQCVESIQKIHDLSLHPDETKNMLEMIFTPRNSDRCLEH

[30] = qHTS assay to identify aromatase inhibitors - cell viability counter screen (AID 743084);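 further: cells stimulated with testosterone during compound exposure; nearly all actives have a fitted effect of over 55% in size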
[31] = target: Aryl hydrocarbon receptor (Homo sapiens) (UniProt P35869); test: qHTS assay to identify small molecule that activate the aryl hydrocarbon receptor (AhR) signaling pathway (AID 743085);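 further: HG2L7.5c1 human HepG2 liver cells with stably integrated DRE-driven firefly reporter; series mostly up to about 70 µM; nearly all actives have a fitted effect of over 15% in size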
Aryl hydrocarbon receptor (Homo sapiens), sequence (P35869 whole entry, looked up): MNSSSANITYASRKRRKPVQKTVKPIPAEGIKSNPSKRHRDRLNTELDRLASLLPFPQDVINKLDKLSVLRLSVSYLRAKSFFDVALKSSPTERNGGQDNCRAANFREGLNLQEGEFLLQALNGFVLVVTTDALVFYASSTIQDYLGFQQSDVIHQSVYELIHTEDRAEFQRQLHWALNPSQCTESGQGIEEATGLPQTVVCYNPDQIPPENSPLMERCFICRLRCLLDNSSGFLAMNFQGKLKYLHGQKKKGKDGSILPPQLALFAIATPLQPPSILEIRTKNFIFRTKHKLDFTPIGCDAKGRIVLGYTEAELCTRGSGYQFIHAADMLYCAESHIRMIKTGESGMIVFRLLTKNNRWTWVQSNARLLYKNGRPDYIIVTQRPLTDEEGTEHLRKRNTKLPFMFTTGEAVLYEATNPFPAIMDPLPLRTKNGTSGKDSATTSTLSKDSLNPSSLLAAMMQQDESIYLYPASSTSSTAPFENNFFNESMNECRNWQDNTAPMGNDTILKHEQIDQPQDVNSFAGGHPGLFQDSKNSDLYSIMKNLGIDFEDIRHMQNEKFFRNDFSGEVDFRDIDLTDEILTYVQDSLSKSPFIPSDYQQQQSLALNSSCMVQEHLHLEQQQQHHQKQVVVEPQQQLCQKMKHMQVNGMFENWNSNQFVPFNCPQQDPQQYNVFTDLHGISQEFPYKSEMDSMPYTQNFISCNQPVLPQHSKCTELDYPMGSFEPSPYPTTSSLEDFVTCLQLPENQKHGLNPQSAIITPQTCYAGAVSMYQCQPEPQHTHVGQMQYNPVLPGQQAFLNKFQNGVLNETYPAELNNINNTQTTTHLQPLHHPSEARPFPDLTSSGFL
Method in brief: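 Cell line HG2L7.5c1 (human hepatoma, 20× DRE-luc). Plated, 5 h 37C, compound/DMSO added, 24 h 37C. CellTiter-Fluor 30 min 37C → fluorescence; then ONE-Glo 30 min RT → luminescence.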

[32] = qHTS assay to identify small molecule that activate the aryl hydrocarbon receptor (AhR) signaling pathway - cell viability counter screen (AID 743086);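 further: HepG2 liver cells carrying the AhR DRE luciferase reporter; series mostly up to about 70 µM; nearly all actives have a fitted effect of over 45% in size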
Method in brief: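 HepG2-AhR-luc (HG2L7.5c1) cells, 4000/well, treated 24 h at 37 C with compound; viability measured as CellTiter-Fluor fluorescence after 30 min in the same wells as the luciferase read.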

[33] = target: Peroxisome proliferator-activated receptor gamma (Homo sapiens) (UniProt P37231); test: qHTS assay to identify small molecule agonists of the peroxisome proliferator-activated receptor gamma (PPARg) signaling pathway (AID 743094; active means well fitted activation curve with a large enough effect in the signal ratio in the repeat runs, not every such curve was filed as active; the % refers to the signal ratio)
Peroxisome proliferator-activated receptor gamma (Homo sapiens), sequence (P37231 whole entry, looked up): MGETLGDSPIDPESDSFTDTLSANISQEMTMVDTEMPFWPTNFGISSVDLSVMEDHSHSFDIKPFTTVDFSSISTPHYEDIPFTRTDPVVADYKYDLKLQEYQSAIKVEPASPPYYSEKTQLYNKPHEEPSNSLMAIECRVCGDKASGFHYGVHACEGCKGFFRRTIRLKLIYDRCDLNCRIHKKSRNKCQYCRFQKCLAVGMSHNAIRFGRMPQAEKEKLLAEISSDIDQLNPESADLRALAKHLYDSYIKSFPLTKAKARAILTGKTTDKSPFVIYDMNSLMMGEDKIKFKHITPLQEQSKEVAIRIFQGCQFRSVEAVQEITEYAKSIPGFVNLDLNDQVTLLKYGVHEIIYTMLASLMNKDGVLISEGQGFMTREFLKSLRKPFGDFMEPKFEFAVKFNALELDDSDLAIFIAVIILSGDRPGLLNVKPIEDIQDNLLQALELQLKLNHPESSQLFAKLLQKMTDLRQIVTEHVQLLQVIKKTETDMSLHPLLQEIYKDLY
Method in brief: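 Following 5 h plating at 37C, PPARg-bla HEK293H cells receive compound or DMSO for 17 h; fluorescence intensity is recorded after LiveBLAzer B/G loading for 1 h at room temperature.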

[34] = qHTS assay to identify small molecule antagonists of the estrogen related receptor (ERR) signaling pathway - cell viability counter screen (AID 1224818);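 further: series mostly up to about 46 µM; viability measured after 17.5 h of compound exposure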
Method in brief: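 In the same ERR cell assay, compound-treated wells (17.5 h, 37 C) were multiplexed with a fluorogenic viability reagent, CellTiter-Fluor, read after 30 min to flag cytotoxic substances.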

[35] = qHTS assay to identify small molecule antagonists of the estrogen related receptor (ERR) signaling pathway (AID 1224819;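 further: luminescence from an ERR-driven luciferase reporter measured with One-Glo reagent; series mostly up to about 46 µM; nearly all actives have a fitted effect of over 50% in size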)
Method in brief: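 qHTS in ERR cells, 2,000/well, 1536 format. Cpd (DMSO) added after 6 h settle, 18 h 37 C. One-Glo luminescence, 30 min RT.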

[36] = qHTS assay to identify small molecule agonists of the estrogen related receptor (ERR) signaling pathway (AID 1224820)
Method in brief: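 Cells: ERR line from NTP, 2,000/well. Pre-incubation 6 h, 37 C/5% CO2. Compound (DMSO) pin transfer, 18 h 37 C. One-Glo, 30 min RT, luminescence.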

[37] = tested on: estrogen-related receptor alpha (ERRalpha) with PGC-1alpha coactivator, human; test: qHTS assay to identify small molecule antagonists of the estrogen related receptor signaling pathway with the pleiotropic PPARgamma coactivator (PGC) (AID 1224821; calls by dose curve;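 further: series mostly up to about 46 µM; lower luminescence signal means antagonism of PGC/ERR signalling; nearly all actives have a fitted effect of over 50% in size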)
Method in brief: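 Luminescent read-out (One-Glo, 30 min at room temperature) following 18 h treatment of PGC/ERR cells at 37 C with compounds delivered in DMSO. Cells had settled 6 h at 37 C/5% CO2 before dosing.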

[38] = qHTS assay to identify small molecule antagonists of the estrogen related receptor signaling pathway with the pleiotropic PPARgamma coactivator (PGC) cell viability counter screen (AID 1224822; further: series mostly up to about 46 µM)
Method in brief: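 Compounds in DMSO, with positive and negative controls, were applied to PGC/ERR cells (2,000/well) and left 17.5 h at 37 C before CellTiter-Fluor detection.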

[39] = qHTS assay to identify small molecule agonists of the estrogen related receptor signaling pathway with the pleiotropic PPARgamma coactivator (PGC) (AID 1224823)
Method in brief: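 Steps: plate PGC/ERR cells at 2,000 cells/well; incubate 6 h, 37 C/5% CO2; pin-transfer compounds (DMSO); incubate 18 h, 37 C; add One-Glo; 30 min RT; read luminescence.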

[40] = qHTS assay to identify small molecule phospholipidosis (PLD) inducers (AID 1259344; active means well fitted curve in the direction sought with a large enough effect; an effect the other way counts as inactive or inconclusive)
Method in brief: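 HepG2 cells, 900/well, treated with compound plus LipidTOX Red for 24 h at 37 C; amiodarone positive and DMSO negative controls. Fixed with paraformaldehyde/Hoechst, then high-content imaging scored LipidTOX pit count and integrated intensity per well and per cell.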

Measured: Potency

CCCCc1ccc(C(=O)O)nc1
inactive: all assays above

N[C@@H](Cn1oc(=O)[nH]c1=O)C(=O)O
inactive: [34] | [35] | [36] | [37] | [38] | [39]

CNCCc1ccc(O)c(O)c1
inactive: [34] | [35] | [36] | [37] | [38] | [39]

O=C(N[C@H]1CN2CCC1CC2)c1ccc(Cl)cc1
inactive: [34] | [35] | [36] | [37] | [38] | [39]
